Experimental data reported in PubChem BioAssay AID1345085 (National Center for Advancing Translational Sciences (NCATS), 2018).
Results filed as inconclusive are left out. Values without a mark were called inactive. Active and inactive are the calls of the source. Calls come from the whole dose curve; as a rule, active = well fitted cell-killing curve with a large enough effect; inconclusive = small, poorly fitted or top-dose-only effect, or effect the other way; inactive = no such curve, though single readings can be large or run the other way.

Each molecule was assayed on CAOV3 (assay: Confirmatory qHTS for gynecologic anti-cancer compounds from libraries of approved drugs and bioactive compounds). Details: gynecologic cancer cell panel viability, ATPlite luminescence, 48 h; series mostly up to 57.6 µM; activity change, negative = viability loss: at the top concentration.
In short: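 Cells (1,000/well) were plated, left 16 h at 37 C/5% CO2, then given compound at 11 concentrations (1:3) from 57.5 uM to 0.977 nM for 48 h. ATPlite luminescence after 15 min at room temperature gave IC50 values.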
% is set by controls: 0 for no effect and ±100 for the full control effect; potency is the fitted concentration of half-maximal effect.
Note: nearly all actives have a fitted effect of over 55% in size.

Row | SMILES | Potency | activity change, negative = viability loss
1 | CNC(=O)c1ccccc1Sc1ccc2c(/C=C/c3ccccn3)n[nH]c2c1 | 6.85 µM (active) | 
2 | CCCCN(CCCC)CC(O)c1cc(Cl)cc2c1-c1ccc(Cl)cc1/C2=C/c1ccc(Cl)cc1 (centres undefined) |  | -11.5%
3 | Cc1csc(NC(=O)c2sc3nc4c(c(C(F)(F)F)c3c2N)CCC4)n1 | 1.72 µM (active) | 
4 | C1CCC(C(CC2CCCCN2)C2CCCCC2)CC1 (centres undefined) | 24.3 µM (active) | 
5 | O=C(NOCC1CC1)c1ccc(F)c(F)c1Nc1ccc(I)cc1Cl |  | 0.245%
6 | COCCOc1ccc2c(c1)ncn2-c1ccc2cccc(N3CCC(N)CC3)c2n1 |  | -10.6%
7 | COc1ccc(-c2cc3nccn3c(Nc3ncccc3C(N)=O)n2)cc1OC |  | -6.41%
8 | NC(=O)c1cnc(-c2ccc(C3(N)CCC3)cc2)c(-c2ccccc2)c1 | 30.6 µM (active) | 
9 | Cc1ccn(-c2ccc(-c3ncco3)cc2)c(=O)c1-c1ccc2nc(N)ncc2c1 |  | -11.3%
10 | Nc1ncn([C@@H]2O[C@H](CO)[C@@H](O)[C@H]2O)c(=O)n1 |  | 1.76%
11 | Nc1ncnc2c1ncn2[C@@H]1O[C@H](CO)C[C@H]1O |  | 15.8%
12 | CC(C)C[C@H](NC(=O)[C@H](CCc1ccccc1)NC(=O)CN1CCOCC1)C(=O)N[C@@H](Cc1ccccc1)C(=O)N[C@@H](CC(C)C)C(=O)[C@@]1(C)CO1 | 3.06 µM (active) | 
13 | NC1(c2ccc(-c3nc4ccn5c(=O)[nH]nc5c4cc3-c3ccccc3)cc2)CCC1 |  | 4.9%
14 | COc1cc(N2CCC(N)CC2)ccc1Nc1ncc(Cl)c(-c2c[nH]c3ccccc23)n1 | 3.43 µM (active) | 
15 | O=C1c2c(O)ccc(O)c2C(=O)c2c(NCCNCCO)ccc(NCCNCCO)c21 | 3.85 µM (active) | 
16 | COc1cc(N2CCC(N3CCN(C)CC3)CC2)ccc1Nc1ncc(Cl)c(Nc2ccccc2S(=O)(=O)C(C)C)n1 | 3.43 µM (active) | 
17 | CC(=O)c1cnc2ccc(-c3cc(Cl)c(O)c(Cl)c3)nc2c1NC1CCC(CN(C)C)CC1 (centres undefined) | 0.157 µM (active) | 

Row | SMILES | Potency | activity change, negative = viability loss
18 | COc1cc(Nc2c(C#N)cnc3cc(OCCCN4CCN(C)CC4)c(OC)cc23)c(Cl)cc1Cl | 27.3 µM (active) | 
19 | Cc1cc(Nc2nc(N[C@@H](C)c3ccc(F)cc3)c(C#N)cc2F)n[nH]1 | 17.2 µM (active) | 
20 | COc1ccccc1N1CCN(CC(O)COc2cccc3ccccc23)CC1 (centres undefined) |  | -3.71%
21 | O=c1cc(CN2CCOCC2)occ1OCCCCCSc1ccnc2cc(C(F)(F)F)ccc12 |  | -24.7%
22 | CC(C)Nc1cc(-c2c[nH]c(C(=O)N[C@H](CO)c3cccc(Cl)c3)c2)c(Cl)cn1 |  | 8.77%
23 | CN1CCN(Cc2ccc(NC(=O)Nc3ccc(Oc4cc(NC(=O)C5CC5)ncn4)cc3)cc2C(F)(F)F)CC1 | 13.7 µM (active) | 
24 | Cc1ccc(C(=O)Nc2cccc(C(F)(F)F)c2)cc1-c1ccc2nc(NCCN3CCOCC3)ncc2c1 | 24.3 µM (active) | 
25 | CCN(CC)CCOc1ccc(/C(=C(\Cl)c2ccccc2)c2ccccc2)cc1 | 100 µM (active) | 
26 | c1nc2nc(Nc3ccc(N4CCOCC4)cc3)nc(NC3CCCCC3)c2[nH]1 | 4.73 µM (active) | 
27 | COc1cc(Nc2ncc(F)c(Nc3ccc4c(n3)N(COP(=O)(O)O)C(=O)C(C)(C)O4)n2)cc(OC)c1OC | 3.43 µM (active) | 
28 | Cc1ccc(C(N)=O)cc1Nc1nccc(-c2cn(C(C)C)c3cnccc23)n1 | 17.2 µM (active) | 
29 | CC(C)CC(=O)Nc1n[nH]c2c1CN(C(=O)C1CCN(C)CC1)C2(C)C | 1.22 µM (active) | 
30 | COc1ccc(-c2ccc3c(N4CCOCC4C)nc(N4CCOCC4C)nc3n2)cc1CO (centres undefined) |  | -2.81%
31 | CCN[C@H]1C[C@H](C)S(=O)(=O)c2sc(S(N)(=O)=O)cc21 |  | 9.03%
32 | COc1ccc(OC)c(-c2nnc3ccc(-c4ccc(OC)c(O[C@@H]5CCOC5)c4)nn23)c1 | 8.63 µM (active) | 
33 | Nc1ccccc1NC(=O)c1ccc(CNc2nccc(-c3cccnc3)n2)cc1 | 2.73 µM (active) | 
34 | Cc1ccc(C(=O)Nc2ccc(CN3CCN(C)CC3)c(C(F)(F)F)c2)cc1C#Cc1cnc2cccnn12 | 19.3 µM (active) | 
